# A selection: hits, their analogues and other compounds. The true share with any hit is near 5.3%.
# LASV entry inh: Lassa virus entry inhibition | Lassa virus pseudotype entry inhibition, cell reporter | Potency, µM (titrated, usually from 37.9 µM), without a hit: at the top dose activity change, negative = inhibition, hits mostly inhibitors | 300,000 tested, 1.2% active | AID 540256; calls by dose curve; tested in HEK293 cells; further: nearly all actives have a fitted effect of over 50% in size
# VACV mCherry inh: vaccinia inhibition (mCherry reporter); 310,000 tested, 0.63% active; Potency, µM (series often up to 36.5 µM), inactives show at the top dose activity change, negative = inhibition, usual class: inhibitors; AID 720579; Vaccinia virus mCherry reporter infection, fluorescence; calls by dose curve; tested in A549 cells; further: nearly all actives have a fitted effect of over 35% in size
# MARV entry inh: blocks Marburg virus binding to or entry into cells; 300,000 tested, 1.8% active; AID 540276; Marburg virus pseudotyped entry inhibition, cell reporter; Potency, µM (highest dose often 37.8 µM), inactives show top-dose activity change, negative = inhibition, actives largely listed as inhibitors; calls by dose curve; tested in HEK293 cells
# VACV Venus inh: vaccinia inhibition (Venus reporter); Vaccinia virus Venus reporter expression, fluorescence; Potency, µM (top dose mostly 36.5 µM), for the others: at the top dose activity change, negative = inhibition, actives largely listed as inhibitors; 330,000 tested, 0.46% active; AID 720580; calls by dose curve; tested in A549 cells; further: nearly all actives have a fitted effect of over 30% in size
# HCV inhibitor: HCV inhibition. Huh7.5.1 HCVcc-Cre infection, luciferase reporter, 44 h. Potency, µM (doses to about 41.8 µM), inactives show at the top dose activity change, negative = inhibition, actives largely listed as inhibitors. 340,000 tested, 3.4% active; active means well fitted inhibition curve with a large enough effect; inconclusive means small, poorly fitted or top-dose-only effect, or another doubt; inactive means no such curve, though single readings can be large or run the other way
#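 Reporter virus HCVcc-Cre (~0.5 moi) infects cells exposed to compound; seeding density 1,000 cells/well with 4 h settling beforehand. Luminescence, 15 sec read, taken 44 h post-infection following a 15 min RT substrate incubation.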
# FMDV inh: foot and mouth disease virus antiviral activity; FMDV antiviral cell-based qHTS; Potency, µM (highest dose often 57.9 µM), for the others: top-dose activity change, negative = inhibition, usual class: inhibitors; 410,000 tested, 1.2% active; AID 1159524; calls by dose curve; tested in HEK293T cells; further: read-out not given here; nearly all actives have a fitted effect of over 45% in size
# * = called active by the depositor; i = inactive; ? = inconclusive; nt = not tested or not shown; [ ] = dose if it differs, or a comment. On the % scale 0 is the no-effect control and ±100 the full control effect; potency means the concentration at half of the fitted maximal effect.
SMILES,LASV entry inh,VACV mCherry inh,MARV entry inh,VACV Venus inh,HCV inhibitor,FMDV inh
COc1ccc(C2OC3C(CO)OC(n4cnc5c(=O)[nH]c(N)nc54)C3O2)cc1 (configuration not stated),nt,i,nt,1%,nt,-9%
O=C(C1CCCN(S(=O)(=O)c2ccc(Cl)cc2)C1)N(Cc1cccs1)C1CC1 (configuration not stated),-25%,-18%,?,-25%,10µM*,?
O=C(CCc1ccccc1)NCc1ccc(F)cc1,1%[46.1 µM],i,-1%[46.1 µM],-12%,1%,25%
c1cc2c3c(cccc3c1)NC1(CCCCCC1)N2,10%,-12%,?,-7%,2%,-16%
Cn1c(COc2ccccc2Br)nc2ccccc21,nt,nt,nt,nt,-22%,54%
COC(=O)C[C@H]1c2ccccc2S(=O)(=O)N1c1ccc(N(C)C)cc1,nt,-21%,nt,-10%,nt,nt
COc1ccc(C2=CC(c3ccccc3Cl)n3nc(-c4ccc(C)cc4)nc3N2)cc1 (configuration not stated),-24%[46.1 µM],-12%,?,-8%,nt,-17%
Cc1ccc2[nH]c(C)c(/C=C/c3cc[n+](C)cc3)c2c1,3.2µM*,?,8.9µM*,227%,?,-26%
CN(C)CCCNS(=O)(=O)c1ccc(N2CCN(Cc3ccc4c(c3)OCO4)CC2)c([N+](=O)[O-])c1,?,?,?,-11%,5.6µM*,-19%
COc1ccc(CCn2c(O)c(C=Nc3ccc(F)cc3)c(=O)[nH]c2=O)cc1OC,nt,nt,nt,nt,-6%,32µM*
CC1Cc2ccccc2N1c1ncnc2c1nnn2Cc1ccccc1 (configuration not stated),-27%,nt,?,nt,11µM*,-26%
S=C(NCC1CCCO1)NC1CCCCC1 (configuration not stated),nt,nt,nt,nt,16%,10%
COc1ccc(-c2c(C)c3cc(OC(=O)N4CCOCC4)ccc3oc2=O)cc1,-28%[46.1 µM],-7%,nt,-1%,nt,0%
O=[N+]([O-])c1cc(S(=O)(=O)Nc2ccccc2)ccc1N1CCN(c2ccccc2)CC1,?,?,?,?,13µM*,?
O=C1OC2(CCCCC2)CC2=C1[C@H]1O[C@](c3ccsc3)(Cc3c1ccc1ccccc31)O2,?,nt,2%[14.2 µM],nt,nt,nt
CCN(CC)CC(=O)Nc1ccc(-c2ccc(NC(=O)CN(CC)CC)c(OC)c2)cc1OC,5%,-27%,?,-20%,1.8µM*,0%
CO[C@H]1[C@H](NC(=O)c2ccncc2)c2ccccc2C12CCN(C(=O)c1ccoc1)CC2,nt,-6%,nt,6%,nt,-9%
CCOc1ccccc1NC(=O)CCN(c1ccc(C)cc1)S(=O)(=O)c1ccccc1,?,-10%,14µM*,-12%,?,3%
CCOC(=O)C1CCN(C(=O)c2ccc3nc(-c4ccc(OC)cc4)c(-c4ccc(OC)cc4)nc3c2)CC1,nt,nt,nt,nt,25µM*,18%
O=C(CC(=O)c1cc(Cl)ccc1O)c1ccccc1,13µM*,?,?,?,?,nt
CCOc1ccccc1NC(=O)C1CCN(S(=O)(=O)c2c(C)noc2/C=C/c2ccc(C)cc2)CC1,17%[46.1 µM],?,nt,-28%,nt,-24%
CCOc1ccc(/C=C/c2nc(C#N)c(N3CCN(c4ccccc4)CC3)o2)cc1,24%[46.1 µM],-14%,18%[46.1 µM],-19%,nt,-9%
CCc1nc2ccccc2c(C(=O)OCC(=O)Nc2ccc(S(=O)(=O)N3CCOCC3)cc2)c1C,?,?,?,?,11µM*,?
CCN(CC)S(=O)(=O)c1ccc(O)c(NC(=O)c2cc(-c3cc(OC)c(OC)c(OC)c3)nc3ccccc23)c1,?,-15%,10µM*,-20%,?,?
Cc1cc(NCCN2CCCCC2)n2c(nc3ccccc32)c1C#N,nt,nt,nt,nt,7.1µM*,nt
Cc1ccc(Cn2cc(C(=O)c3ccc(C)cc3)c(=O)c3ccc(C)nc32)cc1,-5%[46.1 µM],-9%[7.34 µM],?,-12%[7.34 µM],nt,8%
CC#CCN1c2ccccc2[C@]23CCC(=O)N(CCCOC(C)C)C2=NC(C(=O)OC)=C(C(=O)OC)[C@H]13,nt,nt,-12%[14.2 µM],nt,nt,nt
COc1cc2c(c(OC)c1OC)CC(c1ccccc1)=C(c1ccccc1)CC2NC(=O)C(F)(F)F (configuration not stated),?,nt,38%[14.2 µM],nt,nt,nt
CN1c2ccccc2Sc2cc(N)ccc21,?,i,-17%[46.1 µM],4%,-3%,-8%

# Assay outcomes deposited in PubChem BioAssay by National Center for Advancing Translational Sciences (NCATS).
